About 79,000 compounds went through this panel and 15% of them were active in at least one assay; those are over-represented in the sample as a whole. Activity calls are given as the source filed them. Rule as the data show it: active = growth inhibition above about 70%; inactive = the rest.
Tests used:
[1] = NCI Yeast Anticancer Drug Screen. Data for the rad50 strain (AID 155);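 also: 0% = growth of vehicle-only cultures of the same strain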; details: S. cerevisiae rad50 strain growth inhibition, stronger effect = higher value
Procedure, shortened: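 Genetically altered yeast (DNA repair pathway); compound treatment; growth inhibition vs vehicle ctrl.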

[2] = NCI Yeast Anticancer Drug Screen. Data for the mec2-1 strain (AID 157); details: S. cerevisiae mec2-1 strain, stronger effect = higher value
Procedure, shortened: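 Strain: mec2-1 (DNA repair/cell cycle alteration). Compound exposure, then growth measured; inhibition expressed relative to vehicle.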

[3] = NCI Yeast Anticancer Drug Screen. Data for the sgs1 mgt1 strain (AID 161);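 also: 0% = growth of cultures given vehicle only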; details: S. cerevisiae sgs1 mgt1 strain, stronger effect = higher value
Procedure, shortened: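 Inhibition of yeast growth, normalised to vehicle-treated controls, is reported for a strain bearing genetic alterations in DNA damage repair.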

[4] = NCI Yeast Anticancer Drug Screen. Data for the cln2 rad14 strain (AID 165);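 also: 0% = growth equal to vehicle treated cultures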; details: S. cerevisiae cln2 rad14 strain, stronger effect = higher value
Procedure, shortened: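 Compounds are applied to the cln2 rad14 yeast strain, and growth is then compared with that of vehicle-treated cultures to give inhibition.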

[5] = NCI Yeast Anticancer Drug Screen. Data for the bub3 strain (AID 167); details: S. cerevisiae bub3 mutant strain, stronger effect = higher value
Procedure, shortened: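 Yeast carrying a defined mutation is treated with each compound, and growth is compared with that of vehicle-exposed cells to give inhibition.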

[6] = NCI Yeast Anticancer Drug Screen. Data for the mlh1 rad18 strain (AID 175); details: S. cerevisiae mlh1 rad18 strain growth inhibition, stronger effect = higher value
Procedure, shortened: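 Read-out is yeast growth inhibition, calculated against vehicle-only controls. The compound was applied to a strain engineered with DNA damage repair alterations.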

[7] = at 5.0 µM (retest, dose inferred, filed as 0.5)
[8] = at 50.0 µM (retest, dose inferred, filed as 5.0)

Measured: growth inhibition

C=CCc1cccc(/C=N\N=C(/N)NO)c1O
inactive: [1]; [7] -1% | [1]; [8] 26% | [1]; at 50.0 µM 43.5% | [2]; [7] 2% | [2]; [8] 35% | [3]; [7] 3% | [3]; [8] 59% | [3]; at 50.0 µM 41.1% | [4]; [7] -6% | [4]; [8] 26% | [4]; at 50.0 µM 48.6% | [5]; [7] -4% | [5]; [8] 8% | [6]; [7] -2% | [6]; [8] 42%
active: [2]; at 50.0 µM 84.5% | [5]; at 50.0 µM 70% | [6]; at 50.0 µM 83.2%

COc1ccc2c(c1)CC/C(=C\c1ccc(OCCN(C)C)cc1)C2=O
inactive: [1]; [7] 12% | [1]; [8] 19% | [1]; at 50.0 µM 40.2% | [2]; [7] 2% | [2]; [8] 15% | [2]; at 50.0 µM 48.8% | [3]; [7] 8% | [3]; [8] 33% | [3]; at 50.0 µM 44.8% | [4]; [7] 8% | [4]; [8] -3% | [4]; at 50.0 µM 15.4% | [5]; [7] 12% | [5]; [8] 25% | [5]; at 50.0 µM 20.4% | [6]; [7] 6% | [6]; [8] 28% | [6]; at 50.0 µM 57%

CCOC(=O)/C(C#N)=C\c1cccc2ccccc12
active: [1]; at 50.0 µM 84% | [2]; [8] 91% | [2]; at 50.0 µM 92.3% | [3]; [8] 75% | [3]; at 50.0 µM 91.8% | [5]; at 50.0 µM 96.2% | [6]; [8] 94% | [6]; at 50.0 µM 95.7%
inactive: [1]; [7] 13% | [1]; [8] 57% | [2]; [7] 1% | [3]; [7] 5% | [4]; [7] -17% | [4]; [8] 27% | [4]; at 50.0 µM -12.4% | [5]; [7] -4% | [5]; [8] 40% | [6]; [7] -2%

CC1CCC2(C)C(CC=C(C=O)C2(O)C=O)C12CO2 (configuration not stated)
inactive: [5]; [8] 54%
active: [1]; [7] 99% | [1]; [8] 99% | [1]; at 50.0 µM 93.4% | [2]; [7] 99% | [2]; [8] 99% | [2]; at 50.0 µM 95.3% | [3]; [7] 99% | [3]; [8] 99% | [3]; at 50.0 µM 94.5% | [4]; [7] 99% | [4]; [8] 99% | [4]; at 50.0 µM 92.9% | [5]; [7] 99% | [5]; at 50.0 µM 93.8% | [6]; [7] 99% | [6]; [8] 99% | [6]; at 50.0 µM 93.5%

N#CC1CCC(c2ccccc2)(c2ccccc2)C1=O (configuration not stated)
inactive: [1]; [7] 5% | [2]; [7] 5% | [3]; [7] 4% | [4]; [7] -2% | [5]; [7] -4% | [6]; [7] -5%
active: [1]; [8] 99% | [1]; at 50.0 µM 94.6% | [2]; [8] 99% | [2]; at 50.0 µM 99.7% | [3]; [8] 100% | [3]; at 50.0 µM 99.6% | [4]; [8] 99% | [4]; at 50.0 µM 97.5% | [5]; [8] 98% | [5]; at 50.0 µM 74.3% | [6]; [8] 98% | [6]; at 50.0 µM 99.5%

CCN(CC)C(=S)Nc1ccc(Cl)cc1
active: [1]; at 50.0 µM 98.5% | [2]; at 50.0 µM 97.7% | [3]; at 50.0 µM 97.1% | [4]; at 50.0 µM 98.5% | [5]; at 50.0 µM 95.2% | [6]; [8] 74% | [6]; at 50.0 µM 97.4%
inactive: [1]; [7] -144% | [1]; [8] 67% | [2]; [7] -50% | [2]; [8] 49% | [3]; [7] -62% | [3]; [8] 63% | [4]; [7] -85% | [4]; [8] 40% | [5]; [7] -65% | [5]; [8] 45% | [6]; [7] -122%

CC1=C(C(=O)NCc2ccccc2)C(c2ccccc2O)C(C(=O)NCc2ccccc2)=C(C)N1
inactive: [1]; [7] 27% | [1]; [8] 27% | [2]; [7] 17% | [2]; [8] 17% | [3]; [7] 17% | [3]; [8] 17% | [4]; [7] 13% | [4]; [8] 13% | [5]; [7] 7% | [5]; [8] 7% | [6]; [7] 15% | [6]; [8] 15%
active: [1]; at 50.0 µM 87.3% | [2]; at 50.0 µM 85% | [3]; at 50.0 µM 79.7% | [4]; at 50.0 µM 71.4% | [5]; at 50.0 µM 86.4% | [6]; at 50.0 µM 78.2%

CC1CCN(CCOC(=O)C(c2ccccc2)C2C=CCCC2)C1 (configuration not stated)
active: [3]; [8] 77% | [6]; [8] 75%
inactive: [1]; [7] 8% | [1]; [8] 34% | [1]; at 50.0 µM 62.9% | [2]; [7] 3% | [2]; [8] 37% | [2]; at 50.0 µM 16.9% | [3]; [7] 8% | [3]; at 50.0 µM 51.1% | [4]; [7] 7% | [4]; [8] 37% | [4]; at 50.0 µM 41.8% | [5]; [7] 9% | [5]; [8] 55% | [5]; at 50.0 µM 36.5% | [6]; [7] 14% | [6]; at 50.0 µM 52.7%

Cc1ccc2c(n1)C(=O)C=CC2=O
active: [1]; [8] 94% | [1]; at 50.0 µM 80.1% | [2]; [8] 94% | [2]; at 50.0 µM 89.5% | [3]; [8] 90% | [3]; at 50.0 µM 80.8% | [4]; [8] 77% | [5]; [8] 97% | [5]; at 50.0 µM 80.8% | [6]; [8] 93%
inactive: [1]; [7] 25% | [2]; [7] 5% | [3]; [7] 22% | [4]; [7] 22% | [4]; at 50.0 µM 22.9% | [5]; [7] 20% | [6]; [7] 17% | [6]; at 50.0 µM 36.2%

Source: PubChem BioAssay (NCI)
